High-throughput results from PubChem BioAssay.
ClpP mod: qHTS Assay for Activators of ClpP | purified B. subtilis ClpP, FRET peptide cleavage, 20 min | Potency, µM (titrated, usually from 57.5 µM) | 340,000 tested, 1.9% active; active = well fitted falling curve with a large enough effect; inconclusive = small, poorly fitted or top-dose-only effect; inactive = no such curve, though single readings can be large or run the other way; note: the source files actives as falling curves though it sought activators and does not explain the sign; nearly all actives have a fitted effect of over 65% in size
Target sequence (P80244 whole entry, looked up): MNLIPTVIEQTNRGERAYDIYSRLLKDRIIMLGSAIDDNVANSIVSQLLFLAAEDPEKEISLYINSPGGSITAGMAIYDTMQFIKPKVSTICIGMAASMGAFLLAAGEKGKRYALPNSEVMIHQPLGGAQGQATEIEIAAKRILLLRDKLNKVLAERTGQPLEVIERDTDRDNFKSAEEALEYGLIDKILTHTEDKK
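FRET quenching reversal measured ClpP activation: 10 microg/mL B. subtilis ClpP at pH 8 with the FRET-FV decapeptide, read at 430 nm after 320 nm excitation. The 20-min minus 0-min signal was scaled between DMSO/no-enzyme wells and ADEP (5.8 microM final).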
DT40 TDP1 no CPT: qHTS for Inhibitors of human tyrosyl-DNA phosphodiesterase 1 (TDP1): qHTS in cells in absence of CPT; Potency, µM (titrated, usually from 46.2 µM), most hits filed as inhibitors; DT40 Tdp1-/- hTDP1 cells, no CPT, ATP luminescence, 48 h; 420,000 tested, 15% active; note: nearly all actives have a fitted effect of over 55% in size
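Camptothecin absent (DMSO only). Human TDP1-complemented DT40 knockout cells, 400 cells/well, 37 °C for minimum 48 hr; ATP measured via CellTiter-Glo, 30 min dark incubation, luminescence.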
IL1B secr inh: qHTS for Inhibitors of Inflammasome Signaling: IL-1-beta AlphaLISA Primary Screen; THP-1 LPS/ATP IL-1B secretion, AlphaLISA, 16 h; active compounds read low; activity change, % at 57.5 µM; 360,000 tested, 4.7% active; AID 743279, 2014; in the data active = activity change below about -50%; inconclusive = mostly about -30% to -49%
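Secreted IL-1B measured by AlphaLISA bead assay after 16 h compound exposure of THP-1 cells; compounds (final up to 57.5 uM) added 1 h before LPS (250 ng/mL) and ATP (1.25 mM) stimulation; lower signal means less secretion.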
D3 ag: qHTS of D3 Dopamine Receptor Agonist: qHTS; D(3) dopamine receptor (Homo sapiens), P35462; D3R DiscoveRx beta-arrestin cells, luminescence, 90 min; max activation, %; 410,000 tested, 0.58% active; AID 652048, 2013; in the data active = max activation above about 30%
Target sequence (P35462 whole entry, looked up): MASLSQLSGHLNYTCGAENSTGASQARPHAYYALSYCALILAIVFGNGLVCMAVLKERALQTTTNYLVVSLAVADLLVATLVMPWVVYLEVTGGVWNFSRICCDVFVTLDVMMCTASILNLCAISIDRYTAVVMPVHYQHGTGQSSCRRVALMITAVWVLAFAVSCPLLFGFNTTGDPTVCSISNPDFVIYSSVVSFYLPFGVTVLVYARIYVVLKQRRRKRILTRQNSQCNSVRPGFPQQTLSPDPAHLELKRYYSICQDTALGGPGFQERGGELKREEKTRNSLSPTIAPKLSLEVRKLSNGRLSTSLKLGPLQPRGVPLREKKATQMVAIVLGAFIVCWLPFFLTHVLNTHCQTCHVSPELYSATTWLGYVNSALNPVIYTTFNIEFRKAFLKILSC
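Agonist mode: compounds and dopamine controls were applied to plated cells for 90 min at 37 degrees C after an overnight attachment at 1500 cells/well. Luminescent read-out followed 30 - 60 minutes at room temperature with DiscoveRx detection reagent.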
D3 antag: qHTS of D3 Dopamine Receptor Antagonist: qHTS | D(3) dopamine receptor (Homo sapiens), P35462 | D3R cells, DiscoveRx beta-arrestin luminescence, antagonist mode; active compounds read low | max response, negative = inhibition, % | 360,000 tested, 2.5% active | AID 652054, 2013; in the data active = max response below about -50%; inconclusive = no clear call, values can overlap the other calls
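Cells expressing the human receptor were seeded at 1500 cells/well, incubated overnight at 37 degrees C in 5% CO2, then exposed to library compounds with dopamine controls for 90 minutes at 37 degrees C before luminescent detection.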
TDP1 cell CPT: qHTS for Inhibitors of human tyrosyl-DNA phosphodiesterase 1 (TDP1): qHTS in cells in presence of CPT | 420,000 tested, 12% active | AID 686979, 2013 | chicken DT40 Tdp1-/-;hTDP1 cells + 20 nM CPT, ATP luminescence, 48 h | Potency, µM (doses to about 46.2 µM), actives largely listed as inhibitors; note: nearly all actives have a fitted effect of over 55% in size
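Chicken DT40 Tdp1-/- cells complemented with human TDP1, 400 cells/well, exposed to compounds plus 20 nM camptothecin for at least 48 h at 37 C; viability read as ATP content by CellTiter-Glo luminescence.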
Numbers stand for hits; i = inactive; ? = inconclusive; nt = no result shown; ! = not confirmed by another sample. Rows were chosen to be rich in hits. Some 21% of all compounds tested hit in one or more screens of this group. Unless noted, calls come from the whole dose curve; as a rule, active = well fitted inhibition curve with a large enough effect; inconclusive = small, poorly fitted or top-dose-only effect; inactive = flat fitted curve, though single readings scatter.

SMILES	ClpP mod	DT40 TDP1 no CPT	IL1B secr inh	D3 ag	D3 antag	TDP1 cell CPT
O=C1c2ccccc2C(=O)N1CC1CO1 (configuration not stated)	nt	i	i	62.9	i	i
Cc1ccc(-n2nnnc2SCC(=O)c2cc(C)n(-c3cc(C)on3)c2C)cc1	i	15µM	i	i	i	12µM
COc1cc2c(cc1O)CCN[C@]21CS[C@@H]2c3c(OC(C)=O)c(C)c4c(c3[C@H](COC1=O)N1[C@@H]2[C@H]2c3c(cc(C)c(OC)c3O)C[C@@H]([C@@H]1O)N2C)OCO4	nt	0.0043µM	nt	i	nt	0.0043µM
CC(=O)c1cccc(-c2ccnc3c2CC(C(=O)Nc2ccccc2)O3)c1 (configuration not stated)	i	?	i	i	i	16µM
CC[n+]1c(/C=C/c2c[nH]c3ccccc23)ccc2cc(C)ccc21	nt	1.2µM	-100	i	i	1.2µM
CCN(C(=O)Cn1cnc2onc(-c3ccc(F)cc3)c2c1=O)c1cc(C)ccc1C	i	20.6µM	nt	i	nt	13µM
COc1ccccc1CNC(=O)c1ccc(C)c(-n2cnc3cccnc32)c1	i	?	nt	i	nt	?
COc1ccc(/C=C/C(=O)Nc2ccccc2F)cc1S(=O)(=O)N1CCOCC1	i	i	-88	i	i	?
O=C(CSc1nn(-c2ccccc2)c(=S)s1)Nn1cnnc1	i	i	i	i	-84.9	i
CC(C(=O)Nc1ccccc1)N(C)CCOc1ccccc1 (configuration not stated)	nt	i	i	i	?	i
CC1(C)Cc2nc(NCCCO)c(C#N)cc2CO1	i	i	i	i	i	i
CN(C)CCCN(C(=O)c1ccc2c(c1)OCCO2)c1nc2cc3c(cc2s1)OCO3	i	i	i	i	i	?
C/C(=C\C(=O)OCCCCCCCCC(=O)O)C[C@@H]1OC[C@H](C[C@@H]2O[C@H]2[C@@H](C)[C@H](C)O)[C@@H](O)[C@H]1O	i	1.5µM	i	i	i	1µM
CN(C)c1ncnc2c1ncn2C1OC(CO)C(O)C1O (configuration not stated)	i	2.9µM	i	i	i	2.9µM
CCC(=O)Nc1cc(SCCO)cc([N+](=O)[O-])c1	i	i	i	i	i	i
Cc1ccc(N(CC(C)C)S(=O)(=O)c2nnc(NC(=O)c3ccco3)s2)cc1	i	18.4µM	nt	i	nt	?
Cc1ccc2[nH]c3c(=O)n(CCCN4CCOCC4)cnc3c2c1	14µM	i	i	i	i	i
CC1CCCC(C)N1C(=S)SCC(=O)O (configuration not stated)	i	i	i	i	i	i
Cc1ccccc1Oc1nc2c(C)cccn2c(=O)c1/C=C(\C#N)C(=O)NC1CCS(=O)(=O)C1 (configuration not stated)	i	20.6µM	-96.7	i	i	11.6µM
Cc1cc(CNC(=O)c2cnn(-c3nccc(-c4cc(C)sc4C)n3)c2C2CC2)on1	nt	?	nt	nt	nt	16µM
Cc1cc(C(=O)N/N=C/c2ccco2)c2ccccc2n1	i	?	i	i	i	?
Cc1cccn2c(=O)nc(SCC(=O)N3N=C(c4cccs4)CC3c3ccc(F)cc3)nc12 (configuration not stated)	i	?	i	i	i	?
CN(C)c1ccc(NS(=O)(=O)c2ccc(-c3csnn3)cc2)cc1	nt	13µM	i	i	?	?
O=c1c2oc3ccccc3c2n(Cc2ccc(Cl)cc2)c(=O)n1Cc1ccccc1	i	?	nt	i	nt	?
Cc1ccc(NC(=O)C2C3CCC(O3)C2C(=O)O)c(Br)c1 (configuration not stated)	nt	i	i	i	i	i
SMILES	ClpP mod	DT40 TDP1 no CPT	IL1B secr inh	D3 ag	D3 antag	TDP1 cell CPT
C[C@@]12C(=O)Nc3ccccc3C(=O)N1[C@H]1c3cc(Br)ccc3OC[C@@H]1[C@@H]2c1ccccc1	i	?	i	i	i	?
O=C1C[C@@H]2c3c(cccc3CN1Cc1ccccc1Cl)C[C@@H](O)[C@H]2O	i	i	i	i	i	i
CN(C)c1ccc(/C=C2\CCCc3c2nc2ccccc2c3C(=O)O)cc1	nt	i	i	i	i	i
Cc1ccc(-n2nc(C(N)=O)nc2-c2ccccc2)cc1	i	i	i	i	i	i
COc1ccc(OC)c(/C=N/NC2=NS(=O)(=O)c3ccccc32)c1	i	i	i	i	i	i
Cc1cc(/C=C2\C(=O)NN(c3ccccc3)C2=O)c(C)n1-c1ccccc1O	i	14.6µM	i	i	?	?
COc1cc(Cc2nc3ccccc3n2C(C)c2nc3ccccc3[nH]2)cc(OC)c1 (configuration not stated)	i	?	i	i	i	18µM
COc1cccc(C(=O)NC(=S)Nc2ccccc2N2CCOCC2)c1	i	?	i	i	i	?
Cc1ccccc1CS(=O)(=O)Cc1ccc(C(=O)NCc2cccnc2)o1	i	i	i	i	i	i
C=CCNc1nc2cc(-c3ccccc3OC)sc2c(=O)n1C	?	?	i	i	i	?
CCOC(=O)C[C@@H]1OC2CCCCC2N1S(=O)(=O)c1ccc(C)cc1 (some centres not stated)	i	?	i	i	i	25.9µM
O=C(NCC(c1ccco1)N1CCc2ccccc2C1)c1ccc(F)cc1 (configuration not stated)	i	i	i	i	i	i
Cc1cccc(OCC(=O)N/N=C/c2sc(=O)n(Cc3cccc(C(=O)O)c3)c2Cl)c1	nt	i	i	i	i	i
COc1cc(/C=N/NC(=O)c2cc(-c3ccco3)nc3ccccc23)cc(OC)c1O	i	?	i	i	i	10.3µM
O=C1OC(c2ccccc2)=C/C1=C\N1CCOCC1	i	?	i	i	?	23µM
CN(C)CCOC(c1ccc(Cl)cc1)c1ccccn1 (configuration not stated)	i	?	i	41!	i	?
CC(C)Cc1cc(C(=O)N2CCC(N3CCC(C(=O)NC4CC4)CC3)CC2)n[nH]1	nt	i	i	i	i	i
Cc1cc(C(c2ccc(C)o2)c2ccc(C)o2)c(O)c([N+](=O)[O-])c1	i	?	i	i	-96.9	i
CCOC(=O)c1ccc(NC(=O)CC2S/C(=N/N=C/c3c[nH]c4ccccc34)NC2=O)cc1 (configuration not stated)	i	?	-68	i	i	i
O=C(CSc1nc2nn(-c3ccccc3)c(=O)c-2c2n1CCCCC2)Nc1ccccc1[N+](=O)[O-]	i	?	i	i	i	21µM
